# Data reported in PubChem BioAssay (NCI).
# This is part of a sample that, as a whole, favours compounds with a hit. Of some 83,000 tested, about 20% had one in any assay.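 Testing used 96-well plates and a 48-hour single-concentration exposure. Example: -40 means 40% of the starting cells died.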 A number with no mark means an inactive call. The source made the active and inactive calls. The calls were made as follows: active = growth percent below 10; inactive = the rest.
# Columns and labels:
# Test in all cases: NCI-60 one-dose screen, 48 h (100 = growth as untreated, 0 = no growth, -100 = all killed)
# Conditions in all cases: 10 µM unless noted
# EKVX NSCLC = test system: EKVX NSCLC
# SN12C renal = test system: SN12C renal
# UO-31 renal = test system: UO-31 renal
# TK-10 renal = test system: TK-10 renal
# ACHN renal = test system: ACHN renal
# CAKI-1 renal = test system: CAKI-1 renal
# A498 renal = test system: A498 renal
# CCRF-CEM leukemia = test system: CCRF-CEM leukemia
# MOLT-4 leukemia = test system: MOLT-4 leukemia
# SR leukemia = test system: SR leukemia
SMILES,growth (EKVX NSCLC),growth (SN12C renal),growth (UO-31 renal),growth (TK-10 renal),growth (ACHN renal),growth (CAKI-1 renal),growth (A498 renal),growth (CCRF-CEM leukemia),growth (MOLT-4 leukemia),growth (SR leukemia)
CCN(CC)c1ccc(N=Nc2cc(Cl)ccc2Cl)c(NC(=O)CCC(=O)O)c1,79.7%,91.4%,60.9%,121%,88.8%,93.4%,80.1%,103%,95.1%,98.4%
Cc1c(NCc2nnc3n(Cc4ccccc4)c(=O)c4c5c(sc4n23)CCCC5)c(=O)n(-c2ccccc2)n1C,84.7%,96.5%,71.4%,93.3%,96%,78%,75.1%,4.57% (active),52.7%,68.7%
CC(CCC(=O)O)(NC(=O)c1ccc([N+](=O)[O-])cc1)C(=O)O (stereo not given),114%,107%,86.2%,106%,125%,108%,108%,103%,93.6%,95.7%
CCOC(=O)c1ccccc1OC(=O)NNc1ccccc1,92.8%,66.4%,29.3%,72.9%,51.9%,25.5%,100%,24.6%,17.9%,27.6%
Fc1ccc(-c2nnc(-c3c(-c4ccc(F)cc4)nc4ncccn34)o2)cc1,108%,104%,77.8%,111%,97.8%,100%,69.8%,96.7%,83.4%,90.8%
COc1cccc(/C=C2\COc3ccc(O)c(O)c3C2=O)c1OC,70.4%,-62.7% (active),-94.7% (active),11.7%,-60.1% (active),22.6%,80.3%,3.28% (active),-12.8% (active),-8.94% (active)
Cc1cc(C(C)(C)C)cc(C)c1CC1=NCCN1,89%,111%,93%,113%,92.8%,85.4%,117%,103%,93.5%,94.3%
COc1ccc2[nH]cc(/C=C3/C(=O)Nc4ccc(F)cc43)c2c1,77.2%,78.2%,73.1%,104%,68.4%,62.4%,76%,63.2%,61.6%,83.2%
CC(C)C/C(=N\NC(=O)c1ccncc1)c1cc(Cl)ccc1O,25.7%,26.3%,10.9%,15.4%,13.3%,3.32% (active),49.5%,7.99% (active),3.56% (active),6.34% (active)
N#CCCCCCn1c2ccccc2c2c3c(c4c5ccccc5[nH]c4c21)C(=O)N(O)C3=O,46%,6.13% (active),-44.9% (active),22%,-81.6% (active),-59.9% (active),-76.3% (active),-1.67% (active),-21.3% (active),-9.51% (active)
O=C(CN1CCCCC1)Sc1nnc2sc3ccccc3n12,104%,103%,68.3%,122%,118%,86.2%,107%,104%,98.1%,99.9%
CC(C)c1ccc(C(=O)Nc2sc3c(CN(C)C)c(O)ccc3c2C(N)=O)cc1,86.7%,55.9%,34.1%,97.4%,61.3%,79.6%,82.5%,-17.9% (active),15.2%,-2.24% (active)
O=C(C(Br)Br)C(Br)C(Br)c1ccccc1 (stereo not given),117%,93.7%,17.8%,27.7%,6.67% (active),72.7%,101%,14.8%,27.7%,19.3%
O=C(C(=O)N1CCOCC1)c1ccc(OC2OC(CO)C(O)C(O)C2O)cc1 (stereo not given),104%,106%,102%,101%,97.9%,98.5%,104%,107%,90.3%,102%
CCOc1cccc(C2CC(=O)Nc3cc4c(cc32)OCO4)c1 (stereo not given),83.8%,104%,68.6%,86.2%,89.7%,64%,66.5%,72.7%,78.2%,57.5%
CC12CCCCC1C(C(N)=O)C(=O)O2 (stereo not given),123%,97.9%,93.9%,100%,112%,104%,124%,102%,98.1%,94.6%
O=C(Nc1ccc(Cl)cc1Cl)Nc1ccc(-c2cccnc2)cc1N1CCC(CO)CC1,50.6%,30.7%,17%,52.8%,41.1%,25.5%,6.41% (active),17.8%,-0.573% (active),6.57% (active)
Cc1cc(N2CCOCC2)nc(N2CCOCC2)n1,95.7%,95.5%,-1.48% (active),92.2%,108%,96.7%,100%,95.3%,104%,105%
CC1=CSC2=NCCN12,103%,99.5%,77.6%,97.7%,110%,93.5%,118%,93.6%,102%,93.1%
CN(C)c1ccc(/C=C\c2ccnc3ccccc23)cc1,34.5%,76.1%,34.6%,55.9%,70.6%,77.2%,63.9%,29.5%,66.7%,-32.4% (active)
COc1ccc(CCN2CCCN3C2=Nc2ccccc2S3(=O)=O)cc1,45%,53.7%,53.4%,61.1%,51%,46.5%,0.819% (active),19.4%,24.7%,24.5%
COc1ccc2c(c1)/C(=C\c1c[nH]c3ccc(F)cc13)C(=O)N2,64.8%,82.2%,57.8%,96.2%,52.7%,56.7%,68.9%,78.9%,50.6%,46.4%
CCOc1ccccc1C(=O)OCC(=O)Nc1cccc(S(=O)(=O)N(C)C)c1,104%,103%,79%,169%,121%,95.2%,118%,169%,105%,105%
CCN(CC)CCCCNc1c2ccccc2[n+](C)c2c1[nH]c1ccccc12,-20.3% (active),-2.39% (active),22.2%,-12.1% (active),27.9%,81%,-11.8% (active),-33.1% (active),-4.88% (active),-37.3% (active)
CC(C)(C)c1ccc(S(=O)(=O)O)s1,92.7%,97.7%,40.1%,110%,96.3%,-3.29% (active),95.4%,102%,76.1%,73.1%
Cn1c(N)c(N=O)c(=O)[nH]c1=O,98%,101%,82.5%,101%,100%,108%,111%,91.1%,96.3%,97.6%
OC(CCC(O)(c1ccccc1)c1ccccc1)(c1ccccc1)c1ccccc1,58.8%,88%,74.7%,107%,100%,44.4%,60.2%,33.5%,18.5%,79.6%
COc1ccc(-c2nn(-c3cccc(Cl)c3)cc2C2CC(c3ccccc3)=NN2C(C)=O)cc1 (stereo not given),67.6%,69.7%,58.9%,62.8%,15.1%,53%,56.9%,83%,93.9%,75.6%

SMILES,growth (EKVX NSCLC),growth (SN12C renal),growth (UO-31 renal),growth (TK-10 renal),growth (ACHN renal),growth (CAKI-1 renal),growth (A498 renal),growth (CCRF-CEM leukemia),growth (MOLT-4 leukemia),growth (SR leukemia)
CCCCC1Nc2nc(SC)n(C)c(=O)c2CN(Cc2ccccc2)C1=O (stereo not given),82.8%,93.4%,72.2%,78.3%,90.2%,69.3%,117%,87%,120%,285%
C=C1CC[C@@H]2[C@](C)(COC(C)=O)[C@H](OC(C)=O)CC[C@@]2(C)[C@@H]1CC(Nc1ccc(S(=O)(=O)Nc2cc(C)on2)cc1)C1=CCOC1=O (stereo not given in full),81.9%,31.8%,56.9%,58.4%,19.5%,44%,98.6%,-19.1% (active),-7.86% (active),1.4% (active)
Cn1c(=O)c2c(nc(Br)n2CCC(=O)Nc2ccc(F)cc2)n(C)c1=O,108%,106%,78.3%,103%,102%,93.7%,98.2%,99.5%,95.9%,107%
O=C1C(=O)c2ccc(Br)cc2-c2cc(Br)ccc21,99.8%,34.1%,48.4%,114%,39%,58.1%,115%,10.1%,-31.4% (active),4.99% (active)
O[C@@H]1Cc2ccc3ccccc3c2N[C@H](c2ccoc2)C1,95.9%,103%,82.3%,106%,103%,96.6%,84.4%,81.3%,88.2%,93.3%
[O-]/[N+](=C\C=C\c1ccccc1)c1ccccc1,100%,106%,97.4%,144%,108%,103%,96.9%,88%,85.1%,73%
CCOc1cc(C(C)(C)C)ccc1C1=N[C@H](c2ccc(Cl)cc2)[C@H](c2ccc(Cl)cc2)N1C(=O)N1CCN(CC#Cc2cccc3c2CN([C@@H]2CCC(=O)NC2=O)C3=O)CC1,48.4%,24.4%,5.26% (active),49%,23.6%,7.99% (active),14.1%,-4.36% (active),-13.3% (active),9.99% (active)
Cc1ccc([N+](=O)[O-])cc1NC(=O)Nc1cccc(F)c1,48.6%,88.9%,67.7%,69.1%,67.7%,53.4%,78.3%,54.4%,62%,62.6%
CC(=O)NCCSC(=O)C(=O)SCCNC(C)=O,101%,99.4%,95.7%,128%,108%,105%,104%,119%,112%,114%
Cn1c(=O)c2nc(SCc3ccccc3)n(C)c2n(C)c1=O,123%,90.4%,98.3%,111%,99.1%,119%,77.3%,122%,106%,83.3%
CC(=O)c1nc2ccccc2n1CCn1cc(CC(N)C(=O)O)c2ccccc21 (stereo not given),82.4%,93.7%,69.4%,102%,96.9%,95.9%,116%,82.9%,83.9%,90.7%
CCOC(=O)c1c(C)nc(C)c(C(=O)OCC)c1-c1cccnc1,105%,109%,94%,121%,99.5%,106%,125%,102%,54.8%,53.7%
Nc1nc(N)c([N+](=O)[O-])c(=O)[nH]1,121%,105%,80.8%,94.6%,98.7%,104%,97.9%,93.1%,111%,106%
COc1cccc(-c2nnc(N)o2)c1,100%,97.2%,97.1%,121%,103%,98.4%,97.8%,103%,110%,124%
COC(=O)CCC1=C(C)C(C)=N/C1=C\c1[nH]c(-c2ccc[nH]2)cc1OC,29.9%,13.9%,-67% (active),16%,-7.31% (active),11.6%,4.29% (active),-22.7% (active),-29.7% (active),-31.4% (active)
O=C(C(=O)N1CCCCC1)c1ccc(OC2OC(CO)C(O)C(O)C2O)cc1 (stereo not given),111%,98.9%,105%,107%,107%,94.4%,126%,97.7%,87.7%,101%
NC(=O)NN=C(C1CC1)C1CC1,103%,108%,82.1%,101%,95.4%,103%,107%,125%,82.8%,85.6%
CO[C@H]1/C=C/O[C@@]2(C)Oc3c(C)c(O)c4c(O)c(c(/C=N/N5C(C)CN(Cc6ccccc6)CC5C)c(O)c4c3C2=O)NC(=O)/C(C)=C\C=C\[C@H](C)[C@H](O)[C@@H](C)[C@@H](O)[C@@H](C)[C@H](OC(C)=O)[C@@H]1C (stereo not given in full),64.7%,87%,34.1%,69.1%,70.1%,117%,96.1%,285%,217%,212%
CCn1c2c(c3ccccc31)SC1c3cccn3CCN1C2=S (stereo not given),107%,98.3%,84.9%,89%,99.1%,88.3%,115%,81.2%,88.8%,109%
C=C(C)[C@@H]1C/C=C(/C=O)CC[C@@H]2O[C@@]2(C)CC/C=C(\C)CC1,69.8%,116%,122%,114%,100%,8.5% (active),124%,137%,133%,125%
Cc1ccccc1-c1cc(Cc2ccccc2O)c(=O)[nH]n1,67%,97.4%,71.1%,130%,94.9%,88.8%,110%,-49.5% (active),86.7%,92.5%
NC(=O)c1ccccc1NC(=O)c1ccccc1Cl,103%,101%,82.8%,141%,104%,98.3%,98.3%,97.3%,63.7%,-9.77% (active)
Cc1ccc(C(=O)Nc2ccc(Cl)cc2C(=O)NCc2ccccc2)cc1,80.3%,97.7%,76.5%,105%,86.4%,77.7%,79.2%,73.9%,51.4%,37.1%
C[n+]1ccc(Nc2ccc(NC(=O)c3ccc(Nc4cc[n+](C)c5ccc(N)cc45)cc3)cc2)cc1,93.9%,88.4%,75.7%,108%,100%,94.5%,93.9%,98%,97.5%,93.2%
O=C(Nc1ccccc1Cl)c1cnc2ccc(C3CCNCC3)cn12,38.5%,58.8%,-9.91% (active),-13.2% (active),12.7%,-40.1% (active),36.6%,112%,62.5%,93%
COc1ccc2c3c(c(OCCCN(C)C)nc2c1)-c1ccc(Cl)cc1C3=O,21.3%,32.6%,-72.3% (active),11.2%,-75.5% (active),29.5%,60.9%,-39.7% (active),-17.2% (active),-32.7% (active)
Cc1cc(C)n(C(=O)c2nn(-c3ccc(Cl)cc3)cc2O)n1,66.8%,25.6%,13.7%,35.7%,33.4%,77.6%,56.2%,13%,9.99% (active),3.49% (active)
